Experimental data published in PubChem BioAssay (EPA / NIEHS).
Where a structure was tested more than once in an assay, its records may differ in their call. Activity calls are given as the source filed them. Rule for the calls: active = hit-call score of the fitted dose curve at least 0.9, where 1 is the maximum; inactive = score below 0.9.

Test: ATG_ISRE_CIS: Attagene CIS-FACTORIAL HepG2 Assay for human Interferon Regulatory Factor 1 (IRF1) binding to an Interferon-Stimulated Response Element (ISRE) (AID 2282948)
Conditions: HepG2 ISRE cis-reporter (Attagene), mRNA transcription readout; actives raise or lower the signal
Protocol: ATG_CIS is a cell-based, multiplexed-readout assay that uses HepG2, a human liver cell line, with measurements taken at 24 hours after chemical dosing in a 24-well plate.ATG_ISRE_CIS is one of 52 assay component(s) measured or calculated from the ATG_CIS assay. It is designed to make measurements of mRNA induction, a form of inducible reporter, as detected with fluorescence intensity signals by Reverse transcription polymerase chain reaction (RT-PCR) and Capillary electrophoresis technology.Data from the assay component ATG_ISRE_CIS was analyzed into 1 assay endpoint. This assay endpoint, ATG_ISRE_CIS, was analyzed with bidirectional fitting relative to DMSO as the negative control and baseline of activity. Using a type of inducible reporter, measures of mRNA for gain or loss-of-signal activity can be used to understand the reporter gene at the transcription factor-level as they relate to the gene IRF1. Furthermore, this assay endpoint can be referred to as a primary readout, because this assay has produced multiple assay endpoints where this one serves a reporter gene function. To generalize the intended target to other relatable targets, this assay endpoint is annotated to the dna binding intended target family, where the subfamily is interferon regulatory factors.
Human liver HepG2 cells are transiently transfected with multiple reporter transcription units (MRTUs) in 6-well plates using FuGene 6 reagent (Roche; 3 ml FuGene/1 mg DNA). The MRTU constructs are regulated by a cis-regulating element (promoter). […] A major difference between the CIS and TRANS system is that in CIS activities of endogenous TFs are measured, whereas the TRANS assay evaluates changes in activities of exogenous, chimeric NR-Gal4 proteins. […] At the end of 24 hour incubation, total RNA was isolated using TriZol reagent (Invitrogen). The isolated RNA is then reverse-transcribed using oligo(dT) primer and Mo-MLV reverse transcriptase (Invitrogen) with DNAse I (Ambion) treatment for 30 min. The one-tenth of the produced cDNA was amplified by PCR using Taq DNA polymerase (Invitrogen) and two reporter sequence-specific primers. The PCR products were fluorescently labeled by primer extension with 6-arboxyfluorescein (6-FAM) 5'-labeled reporter sequence-specific primer (2 min at 95 C, 20 s at 68 C and 10 min at 72 C) and these products were digested with 5U of HpaI (New England Biolabs) for 2h at 37 C. The fragments were purified using Qiaquick PCR columns (Qiagen), analyzed on an ABI 3130xL genetic analyzer (Applied Biosystems) with peak positions identified by using a set of X-rhodamine (ROX)-labeled MapMarker1000 molecular weight standards (BioVentures). The raw capillary electrophoresis data was processed using Attagraph software (Attagene).

SMILES	outcome	AC50
CCOP(=S)(OCC)Oc1cc(C)nc(C(C)C)n1	inactive	
N#CSCSC#N	inactive	
CCOP(=O)(SC(C)CC)N1CCSC1=O (stereo not given)	inactive	
CCC(=O)Nc1ccc(Cl)c(Cl)c1	inactive	
CCOC(=O)COc1cc(-c2nn(C)c(OC(F)F)c2Cl)c(F)cc1Cl	inactive	
CSc1nnc(C(C)(C)C)c(=O)n1N	inactive	
CCC(=NOC/C=C/Cl)C1=C(O)CC(C2CCOCC2)CC1=O (stereo not given)	inactive	
COP(=O)(OC)OC(Br)C(Cl)(Cl)Br (stereo not given)	inactive	
CCOP(=S)(OCC)OC(Cl)C(Cl)(Cl)Cl (stereo not given)	inactive	
CCNc1nc(Cl)nc(NC(C)(C)C#N)n1	inactive	
CSc1nc(NC(C)C)nc(NC(C)C)n1	inactive	
CCOC(=O)CC(SP(=O)(OC)OC)C(=O)OCC (stereo not given)	inactive	
CCOP(=O)(OCC)Oc1cc(C)nc(C(C)C)n1	inactive	
CC(=NC#N)N(C)Cc1ccc(Cl)nc1	inactive	
CNC(=O)ON=C(SC)C(=O)N(C)C	inactive	
Cc1cc(C2CC2)nc(Nc2ccccc2)n1		81 µM (active)
S=C1NCCN1	inactive	
CCCOCC(=Nc1ccc(Cl)cc1C(F)(F)F)n1ccnc1	inactive	
COP(=O)(NC(C)=O)SC (stereo not given)	inactive	
CCC(CC)Nc1c([N+](=O)[O-])cc(C)c(C)c1[N+](=O)[O-]		50 µM (active)

SMILES	outcome	AC50
CN(C)[C@@H]1C(=O)C(C(N)=O)=C(O)[C@@]2(O)C(=O)C3=C(O)c4c(O)cccc4[C@@](C)(O)[C@H]3[C@H](O)[C@@H]12	inactive	
Nc1nc(N)nc(NC2CC2)n1	inactive	
CCCCOC(=O)c1ccccc1C(=O)O	inactive	
CC(C)N(C(=O)SCC(Cl)=C(Cl)Cl)C(C)C	inactive	
O=C(O)c1cc(Oc2ccc(C(F)(F)F)cc2Cl)ccc1[N+](=O)[O-]	inactive	
O=[N+]([O-])c1cc(C(F)(F)F)c(Cl)c([N+](=O)[O-])c1Nc1ncc(C(F)(F)F)cc1Cl	inactive	16.6 µM (active)
COP(=O)(OC)C(O)C(Cl)(Cl)Cl (stereo not given)	inactive	
COc1ccc(C(=CC(=O)N2CCOCC2)c2ccc(Cl)cc2)cc1OC	inactive	
CNc1cnn(-c2cccc(C(F)(F)F)c2)c(=O)c1Cl	inactive	
CCCSP(=O)(OCC)SCCC	inactive	
CCc1cnc(C2=NC(C)(C(C)C)C(=O)N2)c(C(=O)O)c1 (stereo not given)	inactive	
C#CC(C)(C)NC(=O)c1cc(Cl)cc(Cl)c1	inactive	
Cc1nn(-c2cc(NS(C)(=O)=O)c(Cl)cc2Cl)c(=O)n1C(F)F	inactive	
CCCSP(=O)(OCC)Oc1ccc(Br)cc1Cl (stereo not given)	inactive	
CCCCN(CC)c1c([N+](=O)[O-])cc(C(F)(F)F)cc1[N+](=O)[O-]	inactive	
CCOP(=S)(OCC)SCCSCC	inactive	
CC(C1CC1)C(O)(Cn1cncn1)c1ccc(Cl)cc1 (stereo not given)	inactive	
COc1cccc(C(=O)NN(C(=O)c2cc(C)cc(C)c2)C(C)(C)C)c1C	inactive	
CC(C)[C@H](C(=O)O[C@H](C#N)c1cccc(Oc2ccccc2)c1)c1ccc(Cl)cc1	inactive	
